Results from PubChem BioAssay (NCI).
The panel holds about 83,000 compounds, 20% with a hit somewhere; the sample as a whole holds those more often.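 A percent growth of 40 corresponds to 60% growth inhibition; 0 means no net growth; -100 means all cells died. Active threshold: below 10.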 Calls of active or inactive are those of the source.

What was measured:
Test in all cases: NCI-60 one-dose screen, 48 h (100 = growth as untreated, 0 = no growth, -100 = all killed)
Details in all cases: 10 µM unless noted
[1] = tested on: SR leukemia
[2] = tested on: RPMI-8226 leukemia
[3] = tested on: OVCAR-8 ovarian
[4] = tested on: OVCAR-5 ovarian
[5] = tested on: OVCAR-4 ovarian
[6] = tested on: SK-OV-3 ovarian
[7] = tested on: IGROV1 ovarian
[8] = tested on: OVCAR-3 ovarian
[9] = tested on: HS 578T breast
[10] = tested on: NCI/ADR-RES ovarian
[11] = tested on: T-47D breast
[12] = tested on: BT-549 breast
[13] = tested on: MDA-MB-435 melanoma
[14] = tested on: SW-620 colon
[15] = tested on: MCF7 breast
[16] = tested on: HCT-116 colon
[17] = tested on: HCC-2998 colon
[18] = tested on: KM12 colon

Measured: growth

COc1ccc(/C=C/c2nc(Nc3ccc(S(=O)(=O)NC(C)=O)cc3)c3ccccc3n2)cc1
inactive: [1] 53.9% | [2] 76.9% | [3] 76.2% | [4] 72.5% | [5] 79.4% | [6] 90.2% | [7] 91.6% | [8] 95.5% | [9] 82.8% | [10] 85.9% | [11] 67.7% | [12] 86.8% | [13] 63% | [14] 68.2% | [15] 46.7% | [16] 47.4% | [17] 82.1% | [18] 57.8%

COc1cc2c(c(O)c1Br)C(=O)c1c(O)cc(C[C@H](C)O)cc1[C@H]2[C@H]1c2cc(C[C@H](C)O)cc(O)c2C(=O)c2c1cc(OC)c(Br)c2O
inactive: [3] 10.4% | [5] 11.5% | [10] 56.3% | [12] 17.3% | [14] 18.2% | [16] 10.1% | [17] 26%
active: [1] -5.41% | [2] 9.04% | [4] 0.764% | [6] 8.82% | [7] 2.65% | [8] -27.4% | [9] 9.13% | [11] 8.03% | [13] 9.24% | [15] 8.05% | [18] 9.13%

COc1cc(/C=C/c2cc(O)c(C(C)=O)c(O)c2)cc2c1O[C@]1(C)CC[C@@H](O)C(C)(C)[C@H]1C2
inactive: [1] 29.9% | [3] 67.7% | [4] 89.8% | [5] 90.8% | [6] 66.1% | [7] 60.3% | [8] 61.4% | [9] 25.4% | [10] 74.2% | [11] 49% | [12] 22.1% | [13] 73% | [14] 69.3% | [15] 45.3% | [16] 45.2% | [17] 75.1% | [18] 53.9%
active: [2] -7.38%

CCOC(=O)c1cc(C(=O)c2cc(OC)cc(OC)c2)n2ccc3ccccc3c12
inactive: [1] 116% | [2] 108% | [3] 89.9% | [4] 98% | [5] 88.8% | [6] 98.2% | [7] 102% | [8] 112% | [9] 82.5% | [10] 92.8% | [11] 95% | [12] 74.7% | [13] 99.5% | [14] 102% | [15] 99.2% | [16] 84% | [17] 108% | [18] 100%

O=C(Nc1ccccc1)Nc1ccc2cc3ccc(NC(=O)Nc4ccccc4)cc3nc2c1
active: [1] -18.6% | [3] -23.7% | [5] -31.9% | [8] -11.6% | [9] -26.7% | [11] -3.77% | [14] -62.7% | [16] -57.1% | [17] -28.9%
inactive: [2] 104% | [4] 92.4% | [6] 112% | [7] 51% | [10] 102% | [12] 86.2% | [13] 21.9% | [15] 27.2% | [18] 38.9%

Cc1ccc(S(=O)(=O)Nn2c3c(cc(-c4nc5ccccc5s4)c2=O)CCCCCC3)cc1
inactive: [1] 97.8% | [2] 97.8% | [3] 92.3% | [4] 105% | [5] 98.5% | [6] 104% | [7] 95.3% | [8] 102% | [9] 91.7% | [10] 95.8% | [11] 96.4% | [12] 109% | [13] 103% | [14] 99.6% | [15] 91.3% | [16] 98% | [17] 115% | [18] 101%

C=C(C)[C@@H]1CC[C@]2(C(=O)N3CCN(C)CC3)CC[C@]3(C)[C@H](CC[C@@H]4[C@@]5(C)C/C(=C/c6ccncc6)C(=O)C(C)(C)[C@@H]5CC[C@]43C)[C@@H]12
inactive: [2] 20.7% | [3] 49.1% | [4] 88.8% | [5] 53% | [6] 88.8% | [7] 74.8% | [8] 53.3% | [9] 61.8% | [10] 57.9% | [11] 48.3% | [12] 66.3% | [13] 56.4% | [14] 39.6% | [15] 19% | [16] 17.6% | [17] 62.5% | [18] 51.3%
active: [1] 9.44%

COc1cccc(C(=O)NNc2nc(Cl)nc(N3CCN(C(c4ccccc4)c4ccccc4)CC3)n2)c1
active: [1] -23.8% | [7] 2.85%
inactive: [2] 88% | [3] 71.1% | [4] 97.3% | [5] 72.2% | [6] 96% | [8] 10.5% | [9] 91.6% | [10] 88% | [11] 83.3% | [12] 81.6% | [13] 97.2% | [14] 33.9% | [15] 88% | [16] 39.2% | [17] 64% | [18] 90.2%
